Shown are actives, neighbours in structure and some others; about 19% of the full set was active somewhere.
TDP1 cell noCPT = qHTS for Inhibitors of human tyrosyl-DNA phosphodiesterase 1 (TDP1): qHTS in cells in absence of CPT. Potency, µM (top dose mostly 46.2 µM), hits mostly inhibitors. AID 686978, 2013. DT40 Tdp1-/- hTDP1 cells, no CPT, ATP luminescence, 48 h. actives 15% (n = 420,000); further: nearly all actives have a fitted effect of over 55% in size
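Growth kinetics read by CellTiter-Glo luminescence after ≥48 hr at 37 °C. Cells: DT40 Tdp1-/- stably carrying human TDP1, 400 per well, compound exposure in the absence of CPT (DMSO vehicle).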
KB-3-1 cytotox = qHTS assay for MDR1-selective chemotherapeutics: Primary screen using the parental adenocarcinoma cell KB-3-1; KB-3-1 viability, CellTiter-Glo ATP luminescence, 72 h; Potency, µM (doses to about 46.1 µM), actives largely listed as cytotoxic; AID 1347075, 2019; actives 1.4% (n = 400,000); further: nearly all actives have a fitted effect of over 60% in size
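Multi-concentration cytotoxicity screen in KB-3-1 cells grown in DMEM lacking phenol red with 10% FBS. After 72 h at 37 °C with compound, ATP-dependent luminescence was recorded.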
HT1080-NT tox = qHTS for induction of synthetic lethality in tumor cells producing 2HG: qHTS for the HT-1080-NT fibrosarcoma cell line | actives 1.6% (n = 360,000) | Potency, µM (series often up to 46.1 µM), actives largely listed as cytotoxic | AID 686970, 2013 | HT-1080-NT fibrosarcoma viability, CellTiter-Glo ATP luminescence, 48 h;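 further: NT is the 2HG producing partner of a matched IDH1 knockdown line; nearly all actives have a fitted effect of over 55% in size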
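Compounds were tested in concentration-response format on HT-1080-NT cells for 48 hours at 37 degrees C. Cell viability came from CellTiter-Glo luminescence; curves were classified by r2, response magnitude and activity.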
HT1080 IDH1KD tx = qHTS for induction of synthetic lethality in tumor cells producing 2HG: qHTS for the HT-1080-IDH1KD cell line; HT-1080 IDH1 knockdown viability, ATP luminescence, 48 h; Potency, µM (highest dose often 46.1 µM), actives largely listed as cytotoxic; actives 2% (n = 360,000); AID 686971, 2013
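IDH1KD HT-1080 cells, 750/well, RPMI + 5% FBS; compound pinned after 2 h settling; 48 h, 37 °C; CellTiter-Glo luminescence; % activity normalised to DMSO and no-cell wells; curves fitted, classed by r2 and efficacy.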
DT40 TDP1 CPT = qHTS for Inhibitors of human tyrosyl-DNA phosphodiesterase 1 (TDP1): qHTS in cells in presence of CPT | actives 12% (n = 420,000) | chicken DT40 Tdp1-/-;hTDP1 cells + 20 nM CPT, ATP luminescence, 48 h | AID 686979, 2013 | Potency, µM (doses to about 46.2 µM), actives largely listed as inhibitors; further: nearly all actives have a fitted effect of over 55% in size
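Chicken DT40 Tdp1-/- cells complemented with human TDP1, 400 cells/well, exposed to compounds plus 20 nM camptothecin for at least 48 h at 37 C; viability read as ATP content by CellTiter-Glo luminescence.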
KB-V1 MDR tox = qHTS assay for MDR1-selective chemotherapeutics: Primary screen using the drug-selected MDR subline cells KB-V1; KB-V1 MDR cells viability, CellTiter-Glo, 72 h; Potency, µM (highest dose often 46.1 µM), most hits filed as cytotoxic; actives 3.4% (n = 400,000); AID 1347076, 2019; further: nearly all actives have a fitted effect of over 60% in size
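Luminescent ATP read-out (CellTiter-Glo, 10 min) measures survival of drug-selected KB-V1 MDR cells after 72 h, 37 degrees C compound exposure. Medium: phenol-red-free DMEM, 10% FBS. Values from fitted concentration-response curves.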
A number is an active result; - = inactive; ? = inconclusive; . = no result given; [ ] = remark or other dose. The call rests on the fitted dose curve; in most records, active means well fitted curve in the direction sought with a large enough effect; inconclusive means small, poorly fitted or top-dose-only effect, or another doubt; inactive means no such curve, though single readings can be large; an effect the other way counts as inactive or inconclusive.

SMILES | TDP1 cell noCPT | KB-3-1 cytotox | HT1080-NT tox | HT1080 IDH1KD tx | DT40 TDP1 CPT | KB-V1 MDR tox
CN(CCO)c1c2c(nc3cc(-c4cccc(F)c4)nn13)CCCC2 | 21µM | - | - | - | ? | -
COc1cccc(C(=O)N2C(C(C)C)COc3cc(Br)ccc3S2(=O)=O)c1 (stereo not given) | 23µM | - | ? | ? | 26µM | -
c1cnc(N2CCN(c3ncc4c(n3)CCNC4)CC2)nc1 | - | - | . | . | - | -
Cc1ccc(S(=O)(=O)N/N=C/c2ccc(C#N)cc2)cc1 | ? | - | - | - | - | -
COC(=O)c1ccc2nc(-c3ccc(F)cc3)c(Cc3cccc(F)c3)n2c1 | - | ? | - | - | - | ?
CN1C(=O)N(CC(=O)N2CCN(c3ccccc3F)CC2)C(=O)C12CCCCC2 | - | - | - | - | - | -
Cc1ccc(C(=O)CSc2cnc3ccccc3n2)cc1C | ? | ? | - | - | ? | ?
Cc1ccc(OCCn2cc(/C=C(\C#N)C(=O)NCC3CCCO3)c3ccccc32)cc1C (stereo not given) | 7.3µM | - | - | - | 13µM | ?
Cc1cc(C)n2nc(C(=O)OCC(=O)N(Cc3ccccc3)C(C)C)nc2n1 | - | - | - | - | - | -
COc1cc(N=Nc2cccc(S(N)(=O)=O)c2)c2ccccc2c1N | 18µM | 23µM | 21µM | 15µM | ? | -
CCOC(=O)N1CCN(C(=O)c2cn(C)c(=O)c3c2c2ccccc2n3C)CC1 | 25µM | ? | ? | ? | ? | -
COc1cccc(-c2cc3nc(NCCN4CCCC4)n(C)c(=O)c3s2)c1 | 23.1µM | - | ? | ? | ? | -
C[C@]12c3[nH]c4ccccc4c3CCN1C(=O)C(CC(=O)NCc1cccc(C(F)(F)F)c1)C[C@@H]2C(=O)N1CCOCC1 (stereo not given in full) | ? | - | - | - | ? | -
c1cc(-c2ccncc2)ccn1 | 16µM | - | . | . | 10µM | -
Cc1c(C)n(Cc2ccccc2)c2ccc(C(=O)NCCN3CCOCC3)cc12 | - | - | - | - | ? | -
Cc1ccccc1S(=O)(=O)N1CCN(c2ccc3c(c2)C2CC3CCN2C(=O)OCc2ccccc2)CC1 (stereo not given) | 16.4µM | - | - | - | ? | -
CCc1ccc(/C=C2/SC(=S)N(CCC(=O)NCCCN3CCOCC3)C2=O)cc1 | - | - | - | - | - | -
COCCNC(=O)c1ccc(-n2c(SCc3ccncc3)nc3ccccc3c2=O)cc1 | - | - | - | ? | - | -
Cn1ccnc1SCC(=O)c1ccc([N+](=O)[O-])cc1 | ? | - | - | - | 18.4µM | -
CCCCOC(=O)c1ccc(NC(C)=O)cc1 | - | - | - | - | - | -
COc1ccccc1CNC(=O)C(=O)NCC1OCCCN1S(=O)(=O)c1cccs1 (stereo not given) | - | - | - | - | - | -
O=C(CNC(=O)C(c1ccccc1)c1ccccc1)OCC(=O)c1cccc2ccccc12 | 20µM | - | . | . | ? | -
COc1ccc(N2CCN(Cc3cc(=O)oc4cc(-c5ccccc5)c(O)cc34)CC2)cc1 | 6.5µM | ? | - | - | 5.8µM | ?
CCOc1ccccc1CNC(=O)c1cc(-c2ccc(Cl)s2)nc2ccccc12 | 13µM | - | . | . | - | -
CCCCSc1nnc2n(CCc3ccccc3)c(=O)c3c4c(sc3n12)COC(C)(C)C4 | 23.1µM | - | - | - | 23.1µM | -
SMILES | TDP1 cell noCPT | KB-3-1 cytotox | HT1080-NT tox | HT1080 IDH1KD tx | DT40 TDP1 CPT | KB-V1 MDR tox
CCCCC(=O)Nc1cccc(NC(=O)c2ccccc2Br)c1 | - | - | - | - | ? | 5.17µM
CCCn1c(SCC(=O)Nc2ccc(NC(=O)CC)cc2)nc2c1c(=O)n(C)c(=O)n2C | 20.6µM | - | - | - | - | -
COc1ccc(-c2cn3c(C)c(C(=O)NC(C)C)sc3n2)cc1 | - | - | - | - | - | -
Cn1c2ccccc2c2c(C(=O)N3CCN(c4ccccn4)CC3)cn(C3CCCC3)c(=O)c21 | 15µM | - | - | - | ? | -
COc1cccc(C2(CC(=O)N3CCN(c4ccccn4)CC3)CC(=O)N(C3CCCC3)C2=O)c1 (stereo not given) | ? | . | . | . | - | .
COc1cccc(OC)c1OCCCOc1c(OC)cccc1OC | ? | - | - | - | - | -
CCCCNC(=O)CCc1c(C)nc2nc(-c3cc(OC)cc(OC)c3)nn2c1C | ? | - | - | - | - | -
Cc1ccc(-c2[nH][nH]c(=O)c(=O)c2N=Nc2ccccc2)cc1 | - | - | - | - | ? | ?
OCCNCc1cc(Br)ccc1OCc1ccccc1 | 16µM | - | - | - | 23µM | 15µM
CCCCn1nc2cc(C(=O)NCC34CC5CC(CC(C5)C3)C4)ccc2c1OC | ? | - | - | - | 18µM | -
S=C(NCCc1ccccc1)N/N=C/c1ccc(Cl)cc1 | ? | - | - | - | ? | -
CCc1ccc(-c2nc(CS(=O)CC(=O)NCc3ccco3)c(C)o2)cc1 (stereo not given) | - | - | - | - | ? | -
COc1ccccc1-c1cc(C(=O)Nc2cc(C)n(Cc3ccc(Cl)cc3)n2)no1 | - | - | - | - | ? | -
CC(=O)NC(=S)Nc1ccc(S(=O)(=O)N(C)Cc2ccccc2)cc1 | ? | - | - | ? | ? | ?
COc1ccccc1CN1CCOc2ccc(C(C)(O)COc3ccccc3)cc2C1 (stereo not given) | - | . | . | . | -[9.04 µM] | .
O=C(Nc1nnc(-c2ccncc2)s1)Nc1ccc(Cl)cc1Cl | . | - | . | . | . | -
CCOc1ccc(/C=C2\SC(=S)N(CCCC(=O)NCCCN3CCOCC3)C2=O)cc1 | ? | - | ? | 16µM | 18µM | -
CCCCNC(=O)c1onc(CSc2ccc(F)c(F)c2)c1C(=O)O | - | - | - | - | 21µM | ?
Cc1cccnc1NC(=O)c1ccc(NS(=O)(=O)/C=C/c2ccccc2)cc1 | - | - | - | - | - | -
CCC(C)NC(=O)CNC(=S)N(Cc1ccccc1F)C1CCCCC1 (stereo not given) | ? | - | - | - | - | ?
Cc1ccccc1N(C(=O)c1cccs1)c1nc2ccccc2s1 | 18µM | - | - | - | 23µM | -
COc1cc(Cl)c(C)cc1NC(=O)CSc1nnc(-c2ccccn2)n1Cc1ccco1 | ? | - | - | - | ? | 2.31µM
C=CCn1c(SCC(=O)Nc2cc(C)on2)nc2sc3c(c2c1=O)CCCC3 | 9.2µM | - | - | - | 23.1µM | -
O=Cc1nccc2ccccc12 | 6.5µM | - | - | - | 9.2µM | -
CCOC(=O)c1cc2c(=O)n3ccccc3nc2n(CC2CCCO2)c1=NC(=O)c1cc(C)cc(C)c1 (stereo not given) | 0.037µM | ? | . | . | 0.16µM | ?
NC(=O)COC(=O)c1ccccc1OCc1ccccc1Cl | - | - | - | - | ? | ?
COc1ccc(CCNC(=O)COc2ccc(N(C)S(=O)(=O)c3ccc(C)cc3)cc2)cc1 | ? | - | - | - | ? | -
O=C(c1ccc(C(F)(F)F)cc1)C1CCCN(Cc2cccn2-c2ncccn2)C1 (stereo not given) | 26µM | - | ? | ? | ? | -
Cc1nn(Cc2ccccc2Cl)c2sc(C(=O)OC3CCCC3=O)cc12 (stereo not given) | - | - | - | - | - | 6.5µM

Assay outcomes from PubChem.
